In all, about 39,000 compounds went through this assay and about 3,300 (8.5%) were called active. This excerpt belongs to a sample that is enriched for actives.

The test deals with HepG2. The test is described as follows: cytotoxicity call (relative viability < 0.9). As to conditions: 10 µM.
On to `CC(C)(C)S(=O)N1Cc2cc(C(=O)N[C@@H]3CCN(Cc4ccccc4)C3)nc(-c3cccc(C#CCC4CCCC4)c3)c2[C@@H]1CCO` (some centres undefined), for which the cytotoxicity call is “inactive”.

`C[C@@H]1CCCCO[C@@H](CN(C)C(=O)Nc2ccccc2)[C@@H](C)CN([C@H](C)CO)C(=O)c2cc(NC(=O)CCCCCC(=O)Nc3ccccc3N)ccc2O1`: the cytotoxicity call is “inactive”.

Regarding `C[C@@H]1CCCCO[C@@H](CN(C)C(=O)NC2CCCCC2)[C@@H](C)CN([C@@H](C)CO)C(=O)c2cc(NS(=O)(=O)c3ccc(Cl)cc3)ccc2O1`, the cytotoxicity call is “inactive”.

Regarding `C[C@H](CO)N1C[C@H](C)[C@@H](CN(C)Cc2ccc(Oc3ccccc3)cc2)Oc2ccc(NC(=O)Nc3ccc4c(c3)OCO4)cc2CC1=O`, the cytotoxicity call was “inactive”.

As to `C[C@@H]1CN([C@@H](C)CO)C(=O)Cc2cc(NC(=O)CCC(F)(F)F)ccc2O[C@H]1CN(C)Cc1ccc(Oc2ccccc2)cc1`, the cytotoxicity call is “active”.

Turning to `COc1cccc(NC(=O)N[C@H]2CC[C@@H](CC(=O)N3CCOCC3)O[C@H]2CO)c1`, the cytotoxicity call was “inactive”.

For `C[C@H](CO)N1C[C@H](C)[C@H](CN(C)C(=O)Nc2ccc3c(c2)OCO3)Oc2ccc(NC(=O)Nc3cccc4ccccc34)cc2C1=O`, the cytotoxicity call was “inactive”.

In the case of `C[C@@H]1CN([C@@H](C)CO)C(=O)c2cc(C#Cc3cccnc3)cnc2O[C@@H]1CN(C)Cc1ccc(F)cc1`, the cytotoxicity call is “inactive”.

Take `C[C@H](CO)N1C[C@H](C)[C@@H](CN(C)Cc2ccc(Oc3ccccc3)cc2)Oc2ccc(NC(=O)Nc3ccc(C(F)(F)F)cc3)cc2C1=O`: the cytotoxicity call is “inactive”.

`C[C@@H]1CN([C@@H](C)CO)C(=O)Cc2cc(NC(=O)CCCN(C)C)ccc2O[C@H]1CN(C)S(=O)(=O)c1ccc(Cl)cc1`: the cytotoxicity call was “inactive”.

Take `C[C@@H]1CN([C@H](C)CO)C(=O)c2cc(NC(=O)Cc3cn(C)c4ccccc34)ccc2O[C@@H]1CN(C)S(C)(=O)=O`: the cytotoxicity call was “inactive”.

On to `C[C@H](CO)N1C[C@H](C)[C@@H](CN(C)Cc2ccc(C(=O)O)cc2)Oc2ccc(NC(=O)Nc3ccc(C(F)(F)F)cc3)cc2CC1=O`, for which the cytotoxicity call was “inactive”.

As to `COC(=O)C[C@H]1CC[C@@H]2[C@H](COC[C@@H](O)CN2S(=O)(=O)c2ccccc2C)O1`, the cytotoxicity call was “inactive”.

On to `C[C@@H]1CN([C@@H](C)CO)C(=O)c2cccc(NS(=O)(=O)c3ccc(Cl)cc3)c2O[C@H]1CN(C)C(=O)Nc1ccc(C(F)(F)F)cc1`, for which the cytotoxicity call is “inactive”.

With `CCC(=O)NCc1nccc(N(C)C)n1`, the cytotoxicity call is “inactive”.

As to `Cc1ccc(S(=O)(=O)N2C[C@H](O)COC[C@H]3O[C@@H](CC(=O)N[C@H]4CCN(Cc5ccccc5)C4)CC[C@@H]32)cc1`, the cytotoxicity call was “inactive”.

`Cc1ccc(S(=O)(=O)N(C)C[C@@H]2OCCCC[C@H](C)Oc3ccc(NS(=O)(=O)c4ccc(F)cc4)cc3C(=O)N([C@H](C)CO)C[C@H]2C)cc1`: the cytotoxicity call was “inactive”.

Turning to `COc1ccc2c3c(n(c2c1)C)[C@@H](CO)N(C[C@]13CN(C1)C(=O)c1ccncc1)C(=O)C1CCCCC1`, the cytotoxicity call was “inactive”.

Take `CCCNC(=O)Cn1c(=O)n(C)c2ccccc21`: the cytotoxicity call is “inactive”.

With `COCC(=O)Nc1ccc2c(c1)OC[C@@H](C)N(Cc1ccccc1F)C[C@@H](C)[C@H](OC)CN(C)C2=O`, the cytotoxicity call was “inactive”.

On to `COc1c(-c2coc3cc4c(cc3c2=O)CC(O)C(C)(C)O4)ccc2c1C=CC(C)(C)O2` (centres undefined), for which the cytotoxicity call is “active”.

`O=C(NCC(F)(F)F)[C@@H]1c2ccccc2C(=O)N(Cc2cc(C(F)(F)F)cc(C(F)(F)F)c2)[C@H]1c1ccc(CO)cc1`: the cytotoxicity call is “inactive”.

Turning to `C[C@H](CO)N1C[C@H](C)[C@@H](CN(C)C(=O)NC2CCCCC2)OCCCC[C@H](C)Oc2ccc(NC(=O)Nc3ccc(F)cc3)cc2C1=O`, the cytotoxicity call is “inactive”.

Consider `C[C@@H]1CCCCO[C@H](CN(C)C(=O)c2ccccc2)[C@@H](C)CN([C@@H](C)CO)C(=O)c2cc(NC(=O)Cc3ccccc3)ccc2O1`, for which the cytotoxicity call was “inactive”.

As for `C[C@@H]1CN([C@H](C)CO)C(=O)c2cc(NC(=O)Nc3ccc(C(F)(F)F)cc3)ccc2O[C@H]1CN(C)S(=O)(=O)c1ccc(F)cc1`, the cytotoxicity call is “active”.

In the case of `C[C@@H]1CN([C@@H](C)CO)C(=O)c2cc(NC(=O)Nc3ccc(F)cc3)ccc2O[C@H]1CN(C)Cc1ccc(Oc2ccccc2)cc1`, the cytotoxicity call was “inactive”.

With `CC(C)CC#Cc1ccc2c(c1)O[C@@H](CN(C)S(=O)(=O)c1cccc(F)c1)[C@H](C)CN([C@@H](C)CO)S2(=O)=O`, the cytotoxicity call is “inactive”.

Turning to `C[C@@H]1CN([C@@H](C)CO)C(=O)c2ccccc2-c2ccccc2CO[C@H]1CN(C)C(=O)c1cc(Cl)cc(Cl)c1`, the cytotoxicity call is “inactive”.

For `C[C@H](CO)N1C[C@H](C)[C@H](CN(C)Cc2ccc(Oc3ccccc3)cc2)Oc2ccc(NS(=O)(=O)c3ccccc3)cc2CC1=O`, the cytotoxicity call was “inactive”.

Consider `Cc1noc(C)c1NC(=O)N(C)C[C@@H]1Oc2c(NS(=O)(=O)c3ccccc3)cccc2C(=O)N([C@@H](C)CO)C[C@H]1C`, for which the cytotoxicity call was “inactive”.

Take `CCCN(C)C[C@@H]1OCCCC[C@@H](C)Oc2ccc(NC(=O)Nc3ccc(C(F)(F)F)cc3)cc2C(=O)N([C@H](C)CO)C[C@@H]1C`: the cytotoxicity call is “active”.

For the compound `C[C@H](CO)N1C[C@H](C)[C@@H](CN(C)CC2CCCCC2)OCCCC[C@H](C)Oc2ccc(NS(=O)(=O)c3ccc(Cl)cc3)cc2C1=O`, the cytotoxicity call was “inactive”.

For `O=C(C[C@@H]1CC[C@H](NC(=O)Nc2ccc3c(c2)OCO3)[C@@H](CO)O1)NCCCN1CCOCC1`, the cytotoxicity call was “inactive”.

Take `COc1cc2c(Oc3ccc(NC(=O)C4(C(=O)Nc5ccc(F)cc5)CC4)cc3F)ccnc2cc1OCCCN1CCOCC1`: the cytotoxicity call was “active”.

As to `CC(C)NC(=O)N[C@@H]1CC[C@@H](CCN)O[C@@H]1CO`, the cytotoxicity call was “inactive”.

As to `COc1ccc(NC(=O)Nc2ccc3c(c2)C(=O)N([C@@H](C)CO)C[C@H](C)[C@H](CN(C)S(C)(=O)=O)O3)cc1`, the cytotoxicity call was “active”.

Turning to `Oc1c(Cl)cc(Cl)c(Cl)c1Cc1c(O)c(Cl)cc(Cl)c1Cl`, the cytotoxicity call is “active”.

As to `C[C@@H]1CCCCO[C@H](CN(C)Cc2ccc3c(c2)OCO3)[C@H](C)CN([C@@H](C)CO)C(=O)c2cc(NC(=O)Nc3cccc4ccccc34)ccc2O1`, the cytotoxicity call is “active”.

For `C[C@H]1CCCCO[C@@H](CN(C)Cc2ccncc2)[C@@H](C)CN([C@@H](C)CO)C(=O)c2cc(NC(=O)Nc3ccccc3)ccc2O1`, the cytotoxicity call was “inactive”.

Turning to `CCOC(=O)N[C@@H]1CC(=O)N(C2CC2)C1`, the cytotoxicity call was “inactive”.

As for `Cc1noc(C)c1S(=O)(=O)Nc1ccc2c(c1)C(=O)N([C@@H](C)CO)C[C@@H](C)[C@@H](CN(C)S(=O)(=O)c1ccc(F)cc1)O2`, the cytotoxicity call is “inactive”.

Turning to `O=S(=O)(NCC[C@@H]1CC[C@@H](NS(=O)(=O)c2ccccc2Cl)[C@H](CO)O1)c1ccc(F)cc1`, the cytotoxicity call was “inactive”.

On to `COc1c(C)cc(-c2cc3c(c(CCc4ccccc4)n2)[Si](C(C)C)(C(C)C)O[C@H]3c2ccccc2)cc1C`, for which the cytotoxicity call is “inactive”.

In the case of `COc1ccc(CN(C)C[C@@H]2Oc3ccc(NC(=O)Nc4cccc5ccccc45)cc3CC(=O)N([C@H](C)CO)C[C@H]2C)cc1`, the cytotoxicity call is “inactive”.

Take `CC(N)(Cc1cccc(O)c1)C(=O)O` (centres undefined): the cytotoxicity call is “inactive”.

For the compound `C[C@@H]1CCCCO[C@H](CN(C)Cc2ccc(Cl)c(Cl)c2)[C@@H](C)CN([C@H](C)CO)C(=O)c2cc(NC(=O)CCC(F)(F)F)ccc2O1`, the cytotoxicity call was “inactive”.

`Cc1ccc(NC2=CC(=O)C[C@H](c3ccc(Cl)cc3)C2)cc1`: the cytotoxicity call was “inactive”.

As to `C[C@@H]1CN([C@@H](C)CO)C(=O)c2cc(C#CCN(C)C)cnc2O[C@@H]1CN(C)S(C)(=O)=O`, the cytotoxicity call was “inactive”.

As to `CCOC(=O)CSc1nc(=O)cc(C)[nH]1`, the cytotoxicity call was “inactive”.

Consider `CS(=O)(=O)OCCCCOS(C)(=O)=O` [listing 2 of 2 here], for which the cytotoxicity call is “inactive”.

In the case of `COc1ccc(NC(=O)Nc2ccc3c(c2)[C@H]2C[C@@H](CC(=O)N4CCN(C)CC4)O[C@H](CO)[C@H]2O3)cc1`, the cytotoxicity call was “inactive”.

Take `C[C@H]1CCCCO[C@H](CN(C)C(=O)c2ccccc2)[C@@H](C)CN([C@@H](C)CO)C(=O)c2cc(NC(=O)CCC(F)(F)F)ccc2O1`: the cytotoxicity call was “inactive”.

With `COc1ccc(NC(=O)N(C)C[C@@H]2OCCCC[C@@H](C)Oc3ccc(NC(=O)Cc4ccccc4)cc3C(=O)N([C@H](C)CO)C[C@@H]2C)cc1`, the cytotoxicity call was “inactive”.

With `CC(=O)N1CC2(CCN(CC(=O)N3CCOCC3)CC2)C[C@@H]1C(=O)O`, the cytotoxicity call was “inactive”.

In the case of `O=C1NC(=O)[C@@]2(CC[C@H](C(=O)O)C2)N1`, the cytotoxicity call was “inactive”.

As for `CS(=O)(=O)OCCCCOS(C)(=O)=O` [listing 1 of 2 here], the cytotoxicity call was “inactive”.

For the compound `C[C@H](CO)N1C[C@H](C)[C@@H](CN(C)Cc2ccccc2)Oc2ccc(NC(=O)Nc3cccc4ccccc34)cc2CC1=O`, the cytotoxicity call is “active”.

Take `C[C@@H]1CN([C@H](C)CO)C(=O)c2cc(NS(=O)(=O)c3cn(C)cn3)ccc2O[C@@H](C)CCCCO[C@@H]1CN(C)S(=O)(=O)c1ccccc1`: the cytotoxicity call is “inactive”.

Take `C[C@H]1CN([C@@H](C)CO)C(=O)c2cc(NC(=O)CCC(F)(F)F)ccc2O[C@H]1CN(C)Cc1ccc(Oc2ccccc2)cc1`: the cytotoxicity call is “active”.

Take `C[C@@H]1CN([C@@H](C)CO)C(=O)c2cccc(NC(=O)c3ccc(-c4nccs4)cc3)c2O[C@@H]1CN(C)Cc1ccc(C(F)(F)F)cc1`: the cytotoxicity call was “active”.

Take `C[C@@H]1CCCCO[C@H](CN(C)Cc2ccc(Cl)c(Cl)c2)[C@@H](C)CN([C@@H](C)CO)C(=O)c2cc(NC(=O)Nc3ccc4c(c3)OCO4)ccc2O1`: the cytotoxicity call was “inactive”.

In the case of `O=C(C[C@H]1C[C@H]2c3cc(NC(=O)c4ccc5c(c4)OCO5)ccc3O[C@H]2[C@@H](CO)O1)NCCc1ccccc1`, the cytotoxicity call is “inactive”.

For `C[C@@H]1CCCCO[C@H](CN(C)C)[C@@H](C)CN([C@H](C)CO)C(=O)c2cc(NC(=O)CCCN(C)C)ccc2O1`, the cytotoxicity call was “inactive”.

On to `C[C@@H]1CN([C@@H](C)CO)C(=O)c2cc(NS(=O)(=O)c3ccc(F)cc3)ccc2O[C@@H](C)CCCCO[C@H]1CN(C)CC1CCCCC1`, for which the cytotoxicity call is “inactive”.

Turning to `CC12CC3CC(C)(C1)CC(N)(C3)C2.Cl`, the cytotoxicity call was “active”.

In the case of `O=C(O)/C=C/c1cnc[nH]1`, the cytotoxicity call is “inactive”.

For `C[C@@H]1CCCCO[C@H](CN(C)Cc2ccccc2)[C@H](C)CN([C@@H](C)CO)C(=O)c2cc(NC(=O)CCC(F)(F)F)ccc2O1`, the cytotoxicity call was “inactive”.

Take `C[C@H]1CN([C@@H](C)CO)C(=O)c2cc(NC(=O)Nc3ccc(C(F)(F)F)cc3)ccc2O[C@H]1CN(C)Cc1ccc(-c2ccccc2)cc1`: the cytotoxicity call is “active”.

For `C[C@H]1CN([C@@H](C)CO)C(=O)Cc2cc(NC(=O)Nc3cccc4ccccc34)ccc2O[C@H]1CN(C)S(=O)(=O)c1cccs1`, the cytotoxicity call is “inactive”.

`COc1cc(NC(=O)c2cccc(-n3cc(NC(=O)Nc4cccc(C)c4)cn3)c2)cc(OC)c1OC`: the cytotoxicity call is “active”.

As to `CO[C@H](CN(C)S(=O)(=O)c1cccc(Cl)c1)[C@@H](C)CN([C@@H](C)CO)S(=O)(=O)c1ccc(Cl)cc1`, the cytotoxicity call was “inactive”.

Regarding `Cc1noc(C)c1NC(=O)Nc1ccc2c(c1)C(=O)N([C@H](C)CO)C[C@@H](C)[C@H](CN(C)C(=O)C1CCCCC1)OCCCC[C@@H](C)O2`, the cytotoxicity call was “inactive”.

Regarding `C=CC(=O)N1CC[C@@H](Oc2nc(Nc3ccc(N4CCC(N5CCN(C)CC5)CC4)cc3)c(C(N)=O)nc2CC)C1`, the cytotoxicity call is “active”.

For `COc1ccc(NC(=O)Nc2ccc3c(c2)C(=O)N([C@@H](C)CO)C[C@@H](C)[C@@H](CN(C)C(=O)C2CCCCC2)OCCCC[C@@H](C)O3)cc1`, the cytotoxicity call is “inactive”.

These data come from the antibiotic and cytotoxicity screens of Wong et al. (2023).
